High-throughput results as filed in PubChem.
IL1B secr inh = inflammasome signaling inhibition, IL-1 beta readout; THP-1 LPS/ATP IL-1B secretion, AlphaLISA, 16 h; hits give low values; activity change, % at 57.5 µM; 360,000 tested, 4.7% active; AID 743279; in the data active = activity change below about -50%; inconclusive = mostly about -30% to -49%
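Secreted IL-1B measured by AlphaLISA bead assay after 16 h compound exposure of THP-1 cells; compounds (final up to 57.5 uM) added 1 h before LPS (250 ng/mL) and ATP (1.25 mM) stimulation; lower signal means less secretion.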
HT1080-NT tox = kills 2HG-producing HT-1080-NT fibrosarcoma cells. HT-1080-NT fibrosarcoma viability, CellTiter-Glo ATP luminescence, 48 h. Potency, µM (highest dose often 46.1 µM), most hits filed as cytotoxic. 360,000 tested, 1.6% active. AID 686970;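 note: NT is the 2HG producing partner of a matched IDH1 knockdown line; nearly all actives have a fitted effect of over 55% in size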
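HT-1080-NT; 750 cells/well; 5% FBS RPMI; 48 h compound, 37 degrees C; CellTiter-Glo luminescence; curve fitting and curve-class assignment.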
TDP1 cell CPT = growth inhibition of DT40 Tdp1-/-;hTDP1 cells with camptothecin (screen for TDP1 inhibitors). chicken DT40 Tdp1-/-;hTDP1 cells + 20 nM CPT, ATP luminescence, 48 h. Potency, µM (titrated, usually from 46.2 µM), most hits filed as inhibitors. 420,000 tested, 12% active. AID 686979; note: nearly all actives have a fitted effect of over 55% in size
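Cell growth measured by CellTiter-Glo luminescence after a minimum 48 h, 37 C compound exposure with 20 nM CPT in Tdp1-knockout DT40 cells stably expressing hTDP1, seeded 400/well; qHTS titration format.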
TDP1 cell noCPT = qHTS for Inhibitors of human tyrosyl-DNA phosphodiesterase 1 (TDP1): qHTS in cells in absence of CPT. DT40 Tdp1-/- hTDP1 cells, no CPT, ATP luminescence, 48 h. Potency, µM (series often up to 46.2 µM), usual class: inhibitors. 420,000 tested, 15% active. AID 686978, 2013; note: nearly all actives have a fitted effect of over 55% in size
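DT40 Tdp1-/-;hTDP1 cells, no CPT (DMSO vehicle only), 400 cells/well; compounds pin-transferred; ≥48 hr, 37 °C; CellTiter-Glo 30 min RT dark, luminescence read.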
HT1080 IDH1KD tx = kills HT-1080 cells with IDH1 knockdown; AID 686971; Potency, µM (titrated, usually from 46.1 µM), actives largely listed as cytotoxic; 360,000 tested, 2% active; HT-1080 IDH1 knockdown viability, ATP luminescence, 48 h
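In this qHTS, HT-1080 cells depleted of IDH1 are exposed for 48 h at 37 °C to compound titrations. Toxicity is scored from CellTiter-Glo luminescence, with DMSO as full viability and medium alone as none.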
Each line names hits and unclear results; the compound was inactive in the other large screens. This is a sample that favours compounds with a hit; in the whole collection about 19% have one here. Unless noted, calls come from the whole dose curve; as a rule, active = well fitted curve in the direction sought with a large enough effect; inconclusive = small, poorly fitted or top-dose-only effect, or another doubt; inactive = no such curve, though single readings can be large; an effect the other way counts as inactive or inconclusive.

CCOc1ccccc1NC(=S)NC1CC2CCC1C2 (stereo unspecified)	TDP1 cell CPT inconclusive, TDP1 cell noCPT 21µM
N#C/C(=C(/O)CSc1ccccn1)c1nc2ccccc2s1	TDP1 cell CPT 14.6µM, TDP1 cell noCPT inconclusive
C=CCn1c(=O)c2c(C)c(C)sc2n2c(Nc3ccccc3)nnc12	HT1080-NT tox inconclusive, TDP1 cell CPT 23µM, TDP1 cell noCPT 23µM, HT1080 IDH1KD tx inconclusive
Cc1ccc(C(=O)N/N=C/c2cn(Cc3ccccc3)c3ccccc23)cn1	TDP1 cell CPT inconclusive, TDP1 cell noCPT 21µM
CCSc1nnc(NC(=O)c2cc(C)nc3ccccc23)s1	none
COc1ccc(C2=NN(C(=O)c3cccs3)C(c3ccc(OC)cc3)C2)cc1 (stereo unspecified)	IL1B secr inh inconclusive, TDP1 cell CPT inconclusive, TDP1 cell noCPT 18µM
CCC(=O)N1CCc2cc(S(=O)(=O)CCC(=O)N3CCN(c4ccc(F)cc4)CC3)ccc21	TDP1 cell CPT 21µM, TDP1 cell noCPT 23µM
O=C(Nc1cccc(OC(F)(F)F)c1)c1cccc2c(-c3cccnc3)coc12	HT1080-NT tox inconclusive, TDP1 cell CPT 23.1µM, TDP1 cell noCPT 20.6µM, HT1080 IDH1KD tx inconclusive
Cc1noc(NS(=O)(=O)c2ccc(N/C=C\C(=O)c3ccc4c(c3)OCO4)cc2)c1C	HT1080 IDH1KD tx 10µM
N#C/C(=C(/O)COc1ccccc1)c1nc2ccccc2s1	TDP1 cell noCPT inconclusive
COc1ccc(S(=O)(=O)NCCC(=O)NC2CCCCC2C)cc1[N+](=O)[O-] (stereo unspecified)	none
O=c1cc(-c2ccccc2Cl)oc2c(NS(=O)(=O)c3ccccc3C(F)(F)F)ccc(O)c12	HT1080-NT tox inconclusive
O=C(COc1ccc(F)cc1)NCCNC(=O)COc1ccc(F)cc1	none
Cc1ccc(NC(=S)NNC(=S)Nc2ccc(C)cc2C)cc1	TDP1 cell CPT 3.7µM, TDP1 cell noCPT 5.2µM
COc1ccccc1Cn1c(=S)[nH]c2cc(C(=O)NCCN(C)C)ccc2c1=O	IL1B secr inh -56, TDP1 cell CPT inconclusive
O=C1Nc2cc(C(=O)NCCCN3CCCC3)ccc2S/C1=C/c1cccc(Cl)c1	TDP1 cell CPT 6.51µM, TDP1 cell noCPT inconclusive, HT1080 IDH1KD tx inconclusive
C[C@H](CO)N1C[C@H](C)[C@@H](CN(C)C(=O)Nc2ccc(C(F)(F)F)cc2)Oc2c(NC(=O)NC3CCCCC3)cccc2C1=O	IL1B secr inh inconclusive, TDP1 cell noCPT inconclusive
Cc1ccc(N=C(NO)c2cnccc2C(F)(F)F)c(C)c1	none
O=C(NCc1ccccc1)C(C(=O)c1ccc(F)cc1)n1ccccc1=O (stereo unspecified)	TDP1 cell CPT inconclusive
CCOc1ccc(CC(=O)Nc2cccc(-c3ccc4nnc(C)n4n3)c2)cc1	TDP1 cell CPT inconclusive, TDP1 cell noCPT inconclusive
CCCN=C1N(C)C[C@@H]2[C@@H]3C(=O)N(Cc4ccccc4)C(=O)[C@@H]3[C@](CC)(C(=O)OC)N12	none
Cn1c(=O)n(C)c2cc(S(=O)(=O)Nc3ccccc3C(=O)O)ccc21	none
CCOc1ccc(Nc2nc(N)c3ccccc3n2)cc1	IL1B secr inh -91, HT1080-NT tox 21µM, TDP1 cell CPT 7.3µM, TDP1 cell noCPT inconclusive, HT1080 IDH1KD tx 18µM
Cc1ccc(C(=O)CSc2nn3c(=O)c(C(C)(C)C)nnc3s2)cc1	TDP1 cell CPT inconclusive, TDP1 cell noCPT 18µM
Cc1ccc(OCCn2c(C3CC(=O)N(Cc4ccccc4)C3)nc3ccccc32)cc1 (stereo unspecified)	TDP1 cell CPT inconclusive, TDP1 cell noCPT 14.6µM
CCOC(=O)C1(C)CCCN(C(=O)c2ccc(F)cc2Cl)C1 (stereo unspecified)	none
Cc1cc(-c2ccc(C)c(S(=O)(=O)NCc3ccc(OC(C)C)cc3)c2)on1	none
COc1cc2c(cc1OC)C(C)N(C(=O)c1cc3c(s1)-c1c(C)cccc1OC3)CC2 (stereo unspecified)	TDP1 cell CPT inconclusive, TDP1 cell noCPT 16µM, HT1080 IDH1KD tx inconclusive
C=CCNc1cc(C(F)(F)F)nc(-c2ccccn2)n1	TDP1 cell CPT 18µM, TDP1 cell noCPT inconclusive
c1coc(C2Nc3ccccc3C3OCCC23)c1 (stereo unspecified)	none
CCOC(=O)[C@]12CCC=C1N(Cc1ccc(Cl)cc1Cl)C(=O)[C@H](CC(=O)NCc1cccc(C(F)(F)F)c1)C2	HT1080-NT tox inconclusive, TDP1 cell CPT inconclusive, TDP1 cell noCPT inconclusive, HT1080 IDH1KD tx inconclusive
O=C(C(=O)N1CCCC1)c1c(-c2ccccc2)[nH]c2ccccc12	none
Cc1ccc(C(=O)Nc2cccc(C(F)(F)F)c2)cc1Nc1cncnc1	TDP1 cell CPT inconclusive, TDP1 cell noCPT 15µM
Cc1c(Cl)cnc(NC(=O)COC(=O)[C@@H](NC(=O)c2ccco2)C(C)C)c1Cl	TDP1 cell CPT inconclusive
CCOC(=O)c1cc(-c2ccc(C)cc2)n(CC(=O)NCc2ccco2)c1C	none
O=C1C=C(Nc2ccc(O)cc2)CC(c2ccco2)C1 (stereo unspecified)	HT1080-NT tox inconclusive, TDP1 cell CPT 20.6µM, TDP1 cell noCPT 23.1µM, HT1080 IDH1KD tx inconclusive
CS(=O)(=O)Nc1cccc(NC(=O)c2cccc3c(-c4cccnc4)coc23)c1	TDP1 cell CPT 11.6µM, TDP1 cell noCPT 16.4µM
CC(=Nc1ccc(O)cc1)c1sc2ccccc2c1O	TDP1 cell CPT 15µM, TDP1 cell noCPT 13µM
O=C1NC(c2ccccc2)=CC(c2ccccc2O)N1 (stereo unspecified)	none
Cc1cccc(NC(=O)c2ccc([N+](=O)[O-])cc2Cl)n1	TDP1 cell CPT inconclusive, TDP1 cell noCPT inconclusive
